Screening data as filed in PubChem BioAssay.
FBW7 act – human FBW7 E3 ligase activation, primary screen | AlphaScreen FBW7–phospho-cyclin E peptide binding, activator screen | normalized activity (activation), % at 26.1 µM | 0.13% of 650,000 active | AID 1259310; in the data active = normalized activity above about 1.9%;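 note: purified mutant Fbw7 with reduced substrate affinity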
TEAD-YAP inh – TEAD-YAP interaction inhibition | HEK-TIYL cells, TEAD-Gal4/YAP UAS-luciferase luminescence | inhibition, % at 9.12 µM | 1.4% of 640,000 active | AID 1259422; in the data active = inhibition above about 32%
GPR151 activ – human GPR151 activation | AID 1508602 | Q8TDV0 | 1% of 650,000 active | activation, % at 11.2 µM | PathHunter beta-arrestin GPR151 cells, luminescence; in the data active = activation above about 4.9%
MITF primary – inhibitors of human MITF | O75030 | AlphaScreen MITF homodimerization, bead proximity signal | inhibition, % at 2.6 µM | 0.91% of 650,000 active | AID 1259374; in the data active = inhibition above about 50%
GPR151 confirm – confirmation of human GPR151 activators. GPR151 PathHunter beta-arrestin cells, luminescence, 90 min; % of EA-reagent control over plate median. 6,700 tested, under 10 active. AID 1508609. activation, % at 11.2 µM. shares compounds with GPR151 activ;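 active = mean percent activation across replicates above the confirmation screen cutoff of 4.91%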
GPR119 counter – activates human GPR119 in a GPR151 counter-screen | shares compounds with GPR151 activ | GPR119 PathHunter beta-arrestin cells, luminescence, 90 min; 0 = compound-well median, 100 = enzyme-acceptor control | activation, % at 11.2 µM | 0.3% of 6,700 active;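 active = mean percent activation in the counterscreen above 29.09%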;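 note: counterscreen on off-target GPR119 to flag nonselective hits from the GPR151 activator screen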
Target sequence (Q8TDV5 whole entry, looked up): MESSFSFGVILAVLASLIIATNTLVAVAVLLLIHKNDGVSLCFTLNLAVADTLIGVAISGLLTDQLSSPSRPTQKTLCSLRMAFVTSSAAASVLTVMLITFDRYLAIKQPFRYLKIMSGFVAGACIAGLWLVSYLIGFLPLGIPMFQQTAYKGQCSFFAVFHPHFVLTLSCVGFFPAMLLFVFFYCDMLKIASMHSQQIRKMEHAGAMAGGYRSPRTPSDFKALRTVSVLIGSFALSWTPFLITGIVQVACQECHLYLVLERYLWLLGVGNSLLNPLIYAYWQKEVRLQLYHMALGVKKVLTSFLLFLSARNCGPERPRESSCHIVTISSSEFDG
Large screens that a line does not name were inactive (follow-up assays come after a bar, where shown). Sampled rows, rich in hits. Any-hit rate of the full collection: about 3.5%.

CSC1=C(C#N)C(c2cccs2)C2=C(CCCC2=O)N1 (stereo not given)	none
Cc1cc2nc(C3CCCN3C(=O)CC3(C)C(=O)N=C4C=CC=CN43)[nH]c2cc1C (stereo not given)	GPR151 activ 8.0 | GPR151 confirm inactive | GPR119 counter inactive
CC(/C=C/c1ccco1)=N/NC(=O)c1ccc(Br)cc1	none
COCCNc1c(-c2ccc(OC)c(O)c2)nc2cnccn12	none
CCCCCCNc1nc(NCc2ccco2)nc(OCC)n1	none
Cc1cc(C)cc(NC(=O)CSc2nnc(NC(=O)COc3ccccc3)s2)c1	none
CC(=O)NCC1CCCN(c2nc3nonc3nc2N2CCSCC2)C1 (stereo not given)	GPR151 activ 5.5 | GPR151 confirm inactive | GPR119 counter inactive
O=C(CCN1C(=O)C2C3C=CC(C3)C2C1=O)N1CCN(c2ccccc2F)CC1 (stereo not given)	GPR151 activ 5.1 | GPR151 confirm inactive | GPR119 counter inactive
CCS(=O)(=O)c1ccc2c(c1)N(Cc1ccc(C(F)(F)F)o1)C(=O)C(C)O2 (stereo not given)	none
Cc1ccc(NC(=O)c2cnc(SCc3cccnc3)n(C)c2=O)cc1C	GPR151 activ 10.0 | GPR151 confirm inactive | GPR119 counter inactive
O=C(CCC(=O)Nc1ccccc1Cl)NNC(=O)c1ccccc1[N+](=O)[O-]	GPR151 activ 7.5 | GPR151 confirm inactive | GPR119 counter inactive
Cc1cc(C)c2sc(NC(=O)CCC3CCCC3)nc2n1	GPR151 activ 5.3 | GPR151 confirm inactive | GPR119 counter inactive
O=C(CCCC(=O)N(CC(=O)NC1CCCCC1)CC1CCCO1)Nc1ccccn1 (stereo not given)	GPR151 activ 8.7 | GPR151 confirm inactive | GPR119 counter inactive
CCC(Br)C(=O)NCCc1ccc(OC)c(OC)c1 (stereo not given)	GPR151 activ 5.2 | GPR151 confirm inactive | GPR119 counter inactive
COc1nc(Nc2cc(OC)c(OC)c(OC)c2)nc(-c2ccc(C(=O)N3CCN(C)CC3)cc2)n1	none
Cc1ccc(CNC(=O)c2cnc3c(c(C)nn3-c3ccc(F)cc3)c2Cl)cc1	none
CCOC(=O)CCNC(=O)N1CCCC(N(C)CCc2ccccn2)C1 (stereo not given)	GPR151 activ 5.4 | GPR151 confirm inactive | GPR119 counter inactive
CCOC(=O)Nc1cc([N+](=O)[O-])c(C)cc1C	none
COCC(=O)NC1CCN(C(=S)Nc2ccc(Cl)cc2)CC1	GPR151 activ 7.4 | GPR151 confirm inactive | GPR119 counter inactive
COc1ccccc1CNC(=O)c1ccc(CNc2c(N3CCCC3)c(=O)c2=O)cc1	GPR151 activ 4.9 | GPR151 confirm inactive | GPR119 counter inactive
CCC1CCCCN1CCN1C(=O)C2C(C(=O)Nc3cc(C)cc(C)c3)C3C=CC2(O3)C1C(=O)NC1CCCCC1 (stereo not given)	none
O=C(COC(=O)c1ccc(F)c(S(=O)(=O)N2CCOCC2)c1)c1ccccc1	GPR151 activ 6.1 | GPR151 confirm inactive | GPR119 counter inactive
COc1cc(NC(=O)NC(C)C)c2ncccc2c1	none
CC(=O)c1ccc(OCC(N)=O)cc1	none
O=C(Nc1ccc(I)cc1)Nc1ccc2c(c1)OCO2	GPR151 activ 5.8 | GPR151 confirm inactive | GPR119 counter inactive
CCOC(=O)c1c(C)c(C(=O)NCCC(C)C)c(C)n1C	GPR151 activ 12 | GPR151 confirm inactive | GPR119 counter inactive
COc1ccc(-c2nnc(SCC(=O)c3cc(C)n(CC4CCCO4)c3C)o2)cc1 (stereo not given)	GPR151 activ 4.9 | GPR151 confirm inactive | GPR119 counter inactive
O=[N+]([O-])c1ccccc1OCCOCCOc1ccccc1[N+](=O)[O-]	none
COc1cc(NC(=O)c2cccc(-n3cc(NC(=O)N[C@@H](C)c4ccccc4)cn3)c2)ccc1N1CCOCC1	GPR151 activ 5.7 | GPR151 confirm inactive | GPR119 counter inactive
O=C(O)CN1C(=O)/C(=C\c2cc(Cl)ccc2O)SC1=S	none
CCOc1ccc(NC(=O)c2cc3cc(Br)cc(OC)c3oc2=O)cc1	none
